Where a name gives a salt, the structure may show the parent alone.
Each molecule was assayed against PARP1 L713F-nLuc biosensor (HCT116) (UniProt P09874) (assay: PARP1 L713F-nLuc/akaLuc ratio relative to DMSO control (biosensor stabilization) (fold change); higher = more PARP1 biosensor stabilization (target engagement / stabilizer), active = hit call of the paper). Conditions: stock concentration (mM; final µM = stock mM x 1): 10; 24 h;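 active = log2 fold change beyond 2 SD from the library mean after excluding viability outliers; inactive = within 2 SD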.
Sequence of PARP1 L713F-nLuc biosensor (HCT116) (P09874 whole entry L713F, looked up): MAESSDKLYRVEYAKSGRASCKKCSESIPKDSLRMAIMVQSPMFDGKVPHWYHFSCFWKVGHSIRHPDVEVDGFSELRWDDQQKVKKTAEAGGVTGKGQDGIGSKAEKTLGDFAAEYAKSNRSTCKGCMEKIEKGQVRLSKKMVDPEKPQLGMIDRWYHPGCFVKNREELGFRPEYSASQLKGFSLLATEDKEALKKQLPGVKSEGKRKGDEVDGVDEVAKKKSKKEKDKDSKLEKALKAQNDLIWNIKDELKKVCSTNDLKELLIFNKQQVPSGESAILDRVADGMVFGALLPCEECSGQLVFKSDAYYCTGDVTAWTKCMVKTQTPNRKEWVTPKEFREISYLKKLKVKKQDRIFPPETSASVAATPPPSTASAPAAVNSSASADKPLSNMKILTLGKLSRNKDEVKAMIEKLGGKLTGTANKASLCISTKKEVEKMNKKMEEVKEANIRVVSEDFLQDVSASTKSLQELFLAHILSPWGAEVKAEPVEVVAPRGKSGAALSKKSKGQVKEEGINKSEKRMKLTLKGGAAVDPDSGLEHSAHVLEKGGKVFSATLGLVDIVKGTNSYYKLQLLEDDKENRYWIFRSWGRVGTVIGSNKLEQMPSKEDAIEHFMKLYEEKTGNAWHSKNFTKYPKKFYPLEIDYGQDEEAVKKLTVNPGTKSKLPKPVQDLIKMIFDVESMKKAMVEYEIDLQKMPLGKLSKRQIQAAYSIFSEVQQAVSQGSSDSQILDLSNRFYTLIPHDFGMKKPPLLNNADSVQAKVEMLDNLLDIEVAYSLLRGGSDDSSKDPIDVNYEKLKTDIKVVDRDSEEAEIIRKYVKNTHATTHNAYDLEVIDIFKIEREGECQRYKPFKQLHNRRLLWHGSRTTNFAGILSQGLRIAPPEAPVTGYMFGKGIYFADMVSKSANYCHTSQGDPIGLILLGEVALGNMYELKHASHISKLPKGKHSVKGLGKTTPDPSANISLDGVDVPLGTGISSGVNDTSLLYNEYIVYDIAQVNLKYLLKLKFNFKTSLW

Row | Structure (SMILES) | PARP1 L713F-nLuc/akaLuc ratio
1 | N[C@H]1CC[C@H](N[C@@H]2C[C@H]2c2ccccc2)CC1 [Iadademstat (dihydrochloride)] | 1.06 (inactive)
2 | O=S(=O)(NCCSSCCNS(=O)(=O)c1cc(Cl)ccc1Cl)c1cc(Cl)ccc1Cl | 1.18 (inactive)
3 | CNC(=O)CN1CCC(Oc2cc3c(Nc4cccc(Cl)c4F)ncnc3cc2OC)CC1 [Sapitinib (AZD8931)] | 0.797 (inactive)
4 | CC(C)(O)c1ccc(-c2nc3c(F)cc(F)cc3c(=O)[nH]2)cc1 [Tankyrase-IN-2] | 2.95 (active)
5 | COc1cc(Nc2ncc3c(n2)-c2ccc(Cl)cc2C(c2c(F)cccc2OC)=NC3)ccc1C(=O)O [Alisertib (MLN8237)] | 1.12 (inactive)
6 | CC/C(=C(\c1ccccc1)c1ccc(OCCNC)cc1)c1ccccc1 [N-Desmethyltamoxifen (hydrochloride)] | 0.968 (inactive)
7 | O=C1CCc2c(ccc3ccccc23)O1 [Splitomicin] | 0.895 (inactive)
8 | O=c1ccoc2cc(O)cc(O)c12 [5,7-Dihydroxychromone] | 1.02 (inactive)
9 | O=C(Nc1cc(Cl)cc(Cl)c1)Nc1cc(Cl)cc(Cl)c1 | 1.29 (inactive)
10 | CN(C)CCCCCCNC(=O)c1cccc(-c2cc(O)c3ncccc3c2)c1 | 0.363 (inactive)
11 | COC(=O)c1ccc(N2CCN(C)CC2)c(NC(=O)c2cccc(OC)c2)c1 | 0.856 (inactive)
12 | COc1ccc(C(=O)C2CCN(CC(=O)N(Cc3nc4c(c(=O)[nH]3)COCC4)CC3CC3)CC2)cc1 | 1.01 (inactive)
13 | O=C(Nc1ccnc(NC(=O)C2CC2)c1)c1c(Cl)cccc1Cl | 1.13 (inactive)
14 | FC(F)(F)c1ccc(CNc2ccc(Cc3c[nH]c4ncc(Cl)cc34)cn2)cn1 [Pexidartinib (PLX3397)] | 0.69 (inactive)
15 | Cc1cccc(CC(=O)N2CCc3c2ccc(-c2cn(C)c4ncnc(N)c24)c3F)n1 | 1.05 (inactive)
16 | COc1nc(Nc2cc(S(C)(=O)=O)ccc2N[C@@H](c2cccc3c2OC(F)(F)O3)c2ncccc2Cl)nc(N2CCNCC2)n1 | 0.707 (inactive)

Row | Structure (SMILES) | PARP1 L713F-nLuc/akaLuc ratio
17 | Cn1cncc1[C@@](N)(c1ccc(Cl)cc1)c1ccc2c(c1)c(-c1cccc(Cl)c1)cc(=O)n2C [Tipifarnib] | 0.456 (inactive)
18 | O=c1[nH]c(N2CCC3(CC2)CN(CCO)c2cc(F)cc(F)c23)nc2c1CCCC2 | 0.755 (inactive)
19 | O=C(NO)c1ccc(CN2CCCc3cc(Cl)ccc32)cc1 | 1.01 (inactive)
20 | CCC(CC)(NC(=O)C(C)C)C(=O)N[C@@H](CCCN=C(N)N)C(=O)NC1(C(=O)NC(c2ccc(F)cc2)c2ccc(F)cc2)CCCC1 | 0.991 (inactive)
21 | NC(=O)C1CCCc2c1[nH]c1ccc(Cl)cc21 (configuration not stated) [Selisistat] | 0.963 (inactive)
22 | C#Cc1cccc(Nc2ncnc3cc4c(cc23)OCCOCCOCCO4)c1 [Icotinib] | 0.808 (inactive)
23 | Cc1cc(-c2ccccc2)cc(C(=O)NNS(=O)(=O)c2cccc(O)c2)c1F | 1.16 (inactive)
24 | C[C@H](Nc1cc(-c2cnn(C)c2)cc(Nc2cnccn2)n1)c1ccc(F)cc1 [Ilginatinib hydrochloride] | 0.281 (active)
25 | COc1nn(C)cc1Nc1nccc(-c2c[nH]c3c(NC(=O)[C@@H](C)N4CCN(C)CC4)cccc23)n1 [Golidocitinib] | 0.637 (inactive)
26 | Cc1cc(Nc2cc(N3CCN(C)CC3)nc(Nc3ccc([N+](=O)[O-])cc3)n2)n[nH]1 | 1.52 (inactive)
27 | O=C(O)c1ccc2c(c1)nc(NC(=O)c1ccccc1)n2CCCc1ccccc1 | 1.26 (inactive)
28 | O=C(NN=Cc1c(O)ccc2ccccc12)c1ccncc1 | 0.653 (inactive)
29 | N#CC1(c2ccc(NC(=O)c3cccnc3NCc3ccncc3)cc2)CCCC1 | 0.967 (inactive)
30 | COc1ccc(-c2c(-c3ccc(C#N)c(F)c3)nc(N3CCC(N)CC3)n(C)c2=O)cc1F [Pulrodemstat (benzenesulfonate)] | 1.26 (inactive)
31 | CC[C@H](CO)Nc1nc(NCc2ccccc2)c2ncn(C(C)C)c2n1 [Roscovitine (Seliciclib,CYC202)] | 0.975 (inactive)
32 | CC1=C(C)C(=O)C(C(C)(C)CC(=O)N(CCCCSC[C@H]2O[C@@H](n3cnc4c(N)ncnc43)[C@H](O)[C@@H]2O)Cc2cccc(-c3ccc(Cl)cc3)c2)=C(C)C1=O | 0.784 (inactive)

Source: the supplement of paper PMC11624193, “Coupling cellular drug-target engagement to downstream pharmacology with CeTEAM” (Nature Communications, 2024)
